Results with a measured potency or affinity are listed apart. Active and inactive are the calls of the source. The limit is not given here; nearly all actives have IC50 up to about 0.91 µM.

The target in this assay is Calcium-dependent protein kinase 4 (Plasmodium falciparum (isolate 3D7)) (UniProt Q8IBS5). Put plainly: PfCDPK4 kinase inhibitors, biochemical, TCAMS library (AID 1159588). The conditions noted are these: recombinant PfCDPK4, Kinase-Glo ATP depletion luminescence. For orientation: Kinase-Glo reads ATP consumption through a luciferase reaction.
Calcium-dependent protein kinase 4 (Plasmodium falciparum (isolate 3D7)), sequence (Q8IBS5 whole entry, looked up): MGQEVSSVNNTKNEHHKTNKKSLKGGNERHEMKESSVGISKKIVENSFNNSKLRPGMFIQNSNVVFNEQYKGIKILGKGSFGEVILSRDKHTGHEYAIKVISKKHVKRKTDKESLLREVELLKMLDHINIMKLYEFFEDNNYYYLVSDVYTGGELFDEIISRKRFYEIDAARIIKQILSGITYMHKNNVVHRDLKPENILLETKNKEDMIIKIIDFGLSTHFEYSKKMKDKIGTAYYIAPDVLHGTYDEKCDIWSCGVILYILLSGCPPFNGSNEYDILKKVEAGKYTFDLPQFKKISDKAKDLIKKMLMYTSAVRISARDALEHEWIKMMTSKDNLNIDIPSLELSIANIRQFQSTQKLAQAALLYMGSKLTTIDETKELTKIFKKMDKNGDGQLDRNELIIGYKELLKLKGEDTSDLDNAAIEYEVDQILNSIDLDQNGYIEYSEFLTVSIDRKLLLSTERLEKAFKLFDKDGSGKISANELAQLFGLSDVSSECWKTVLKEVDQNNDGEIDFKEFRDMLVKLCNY
For `COc1ccc2nccc([C@@H](O)CN3CCC(NCc4cc5cc(C)ccc5s4)CC3)c2c1`, the result was inactive.
With `COc1ccccc1N1CCN(C(C(=O)NCc2ccc(C)cc2)c2ccc(C)cc2)CC1` (stereo not given) the entry was “inactive”.
For `CNCCNCc1cccc(-c2ccc(-c3nc4ccccc4[nH]3)s2)c1` the value was “inactive”.
For `COc1ccccc1C1CCN(CCCCNC(=O)c2ccc(NC(=O)c3ccc(Cl)cc3)cc2)CC1` the value was “inactive”; for `CN(C)CC(O)C(c1ccccc1)c1cccc(Br)c1` (stereo not given), “inactive”; for `CC(C)N1CCN(C(CN2CCN(CCCOc3ccc(-c4ccccc4)cc3)CC2)c2ccc(F)cc2)CC1` (stereo not given), “inactive”.
With `CN1CCN(Cc2nc(-c3ccc4c(Nc5ccc(Oc6ccccc6)cc5)ccnc4c3)cs2)CC1`, the result was inactive.
In the case of `CCN(CC)CC#Cc1ccc2[nH]c(C)c(Cl)c(=O)c2c1`, the outcome was inactive.
`O=S(=O)(NC1CCCCN(Cc2ccccc2O)C1)c1ccc(C(F)(F)F)cc1` (stereo not given): the outcome was inactive.
For `NC1=NC2(CCCCC2)N(OCCCOc2cccc3ccccc23)C(N)=N1` the value was “inactive”.
For `Cc1cc(C(F)(F)F)nn1-c1ccc(NC(=O)c2ccco2)cc1`, the result was inactive.
Regarding `NS(=O)(=O)NCCCN1CCN(c2ccccc2)CC1`, the result was inactive.
With `CC(C)(C)c1ccc(-c2cc3c(ccc4nc(N)nc(N)c43)[nH]2)cc1` the entry was “inactive”.
Turning to `COc1ccccc1CCNc1nc(C)cc(NCCC(=O)NCCOc2ccccc2)n1`, the result was inactive.
For `CCOc1cc(C)ccc1N(C1CCN(CCCCNC(=O)c2ccc(-c3ccc(C(F)(F)F)cc3)cc2)CC1)S(=O)(=O)c1ccccc1` the value was “inactive”.
With `Cc1ccc(NC(=O)N2CCCN(CCCCCNC(=O)/C=C/c3ccc(Cl)c(Cl)c3)CC2)cc1C` the entry was “inactive”; with `NCc1cccc(-c2ccccc2CNC2CCN(Cc3ccccc3)CC2)c1`, “inactive”; with `CCc1cc(=O)[nH]c(-n2nc(C)cc2NC(=O)CC(c2ccccc2)c2ccccc2)n1`, “inactive”.
With `COc1ccc2nccc([C@@H](O)CN3CCC(NC(=O)Cc4cc5ccccc5s4)CC3)c2c1` the entry was “inactive”.
As for `COc1ccc(C)cc1NC(=O)CSc1nc2cccnc2n1C1CCCCC1`, the outcome was inactive.
For `CC(CN(C)C)C(=O)Nc1cccc(-c2cccc(-c3nc4ccccc4[nH]3)c2)c1` (stereo not given) the value was “inactive”; for `CN(C)c1ccc(Br)c(Br)c1`, “inactive”; for `CCCCCN1CCC(CNS(=O)(=O)c2ccc(C(=O)Nc3cccc(C(F)(F)F)c3)cc2)CC1`, “inactive”.
With `CN(C)CCN(C)Cc1ccc(-c2ccc(NS(=O)(=O)c3cccc4cccnc34)cc2)cc1` the entry was “inactive”; with `O=C(NCC1CCC(C(=O)O)CC1)c1ccc(/C=C/C(=O)N2CCc3ccccc3C2c2ccc3c(c2)OCO3)cc1` (stereo not given), “inactive”.
For `O=C(Nc1ccc([N+](=O)[O-])cc1)Nc1cc(C(F)(F)F)ccc1F` the value was “inactive”.
On to `CN1CCN(c2ccnc3ccc(NC(=O)Nc4ccc(Br)cc4)cc23)CC1`, for which the result was inactive.
For `COc1ccc(Nc2nccc(NCCNC(=O)Nc3cc(C)ccc3C)n2)cc1`, the outcome was inactive.
For `CCOc1cc(NC(=O)Nc2ccnc3ccccc23)cc(OC)c1` the value was “inactive”; for `NC(N)=NC(=O)Nc1cc(Cl)c(Cl)c(Cl)c1`, “inactive”.
Take `CC(C)(C)c1ccc(OCCCON2C(N)=NC(N)=NC2(C)C)cc1`: the result was inactive.
For `COc1cc(OC)cc(-c2nn(-c3ccc([N+](=O)[O-])cc3Cl)c(=S)n2CC2CCCO2)c1` (stereo not given) the value was “inactive”.
For `CN1CCN(c2ccnc3ccc(NC(=O)Cc4ccc5ccccc5c4)cc23)CC1` the value was “inactive”.
Regarding `O=C(Nc1ccccc1)N(Cc1ccc(-c2ccc(CNC3CCCC3)cc2)cc1)C1CCN(Cc2ccccc2)CC1`, the outcome was inactive.
With `CCCCN(CCCC)CCCCNc1c2ccc(Cl)cc2nc2ccc(OC)cc12` the entry was “inactive”; with `CC(C)(CNC(=O)/C=C/c1ccc(Cl)c(Cl)c1)CNc1cc(=O)c2ccccc2[nH]1`, “inactive”; with `CC(C)CNCc1ccc(-c2ccc(CNC3CCN(Cc4ccccc4)CC3)cc2)cc1`, “inactive”.
With `CCN(CC)CCNc1ccnc2[nH]c3ccc(C)cc3c12` the entry was “inactive”; with `CN1CCN(c2ccnc3ccc(NC(=O)Nc4cccc(C#N)c4)cc23)CC1`, “inactive”; with `CC(O)C1CCCCN1C(=O)c1cccc(-c2cccc(-c3nc4ccc(C(F)(F)F)cc4[nH]3)c2)c1` (stereo not given), “inactive”.

These data come from PubChem BioAssay.
